Holding throughout (test): DAPPL (digital affinity profiling via proximity ligation, sequencing); 10 mM Tris-HCl pH 7.5, 50 mM NaCl, 1 mM DTT, 4% glycerol, room temperature, 30 min; GST-TFs on glutathione beads, 16-mer random dsDNA library, 0.1% formaldehyde crosslink after washing; high values mean tight binding
Conditions in all cases: protein: recombinant; tags: N-terminal GST; dsDNA, one strand shown

One experiment deals with T1, FLI1 (Homo sapiens, UniProt Q01543 1-452).
T1 sequence: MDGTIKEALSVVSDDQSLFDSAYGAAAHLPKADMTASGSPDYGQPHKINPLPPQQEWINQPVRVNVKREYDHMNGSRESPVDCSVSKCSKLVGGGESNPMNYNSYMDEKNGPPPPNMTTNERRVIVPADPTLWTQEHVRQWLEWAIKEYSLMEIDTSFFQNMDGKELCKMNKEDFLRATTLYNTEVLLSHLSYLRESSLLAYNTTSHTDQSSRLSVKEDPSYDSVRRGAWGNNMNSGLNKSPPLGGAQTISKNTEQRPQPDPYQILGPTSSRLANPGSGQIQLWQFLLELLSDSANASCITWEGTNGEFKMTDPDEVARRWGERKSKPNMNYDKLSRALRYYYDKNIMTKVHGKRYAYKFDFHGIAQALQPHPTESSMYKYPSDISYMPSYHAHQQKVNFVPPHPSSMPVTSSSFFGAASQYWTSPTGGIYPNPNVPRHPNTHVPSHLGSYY
The essentials:
(§1)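 Each value of binding signal is a hexamer's read frequency for a factor divided by the same hexamer's frequency in the tag-only sample. Barcoded, bead-captured GST fusions of human transcription factors made in yeast were pooled with that sample and incubated with 200 nmole of a random double-stranded 16-mer DNA library in Tris/NaCl/DTT/glycerol buffer at room temperature for 30 min. Washing, 0.1% formaldehyde crosslinking, proximity ligation, PCR and Illumina NextSeq500 sequencing followed.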

A further experiment addresses T2, ELK1 (Homo sapiens, UniProt P19419 1-428).
T2 sequence: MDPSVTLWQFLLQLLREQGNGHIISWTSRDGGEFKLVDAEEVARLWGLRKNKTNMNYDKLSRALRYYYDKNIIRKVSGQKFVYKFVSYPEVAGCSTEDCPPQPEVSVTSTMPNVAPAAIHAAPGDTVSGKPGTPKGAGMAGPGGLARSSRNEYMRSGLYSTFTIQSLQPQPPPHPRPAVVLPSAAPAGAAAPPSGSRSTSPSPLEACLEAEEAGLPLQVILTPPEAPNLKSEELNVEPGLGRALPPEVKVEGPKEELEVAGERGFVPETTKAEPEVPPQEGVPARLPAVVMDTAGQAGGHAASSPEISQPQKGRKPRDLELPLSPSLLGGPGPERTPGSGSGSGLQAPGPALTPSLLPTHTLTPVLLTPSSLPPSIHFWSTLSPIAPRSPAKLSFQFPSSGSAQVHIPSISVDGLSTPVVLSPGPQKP
The essentials: as §1

The next experiment addresses T3, GABPA (Homo sapiens, UniProt Q06546 1-454).
T3 sequence: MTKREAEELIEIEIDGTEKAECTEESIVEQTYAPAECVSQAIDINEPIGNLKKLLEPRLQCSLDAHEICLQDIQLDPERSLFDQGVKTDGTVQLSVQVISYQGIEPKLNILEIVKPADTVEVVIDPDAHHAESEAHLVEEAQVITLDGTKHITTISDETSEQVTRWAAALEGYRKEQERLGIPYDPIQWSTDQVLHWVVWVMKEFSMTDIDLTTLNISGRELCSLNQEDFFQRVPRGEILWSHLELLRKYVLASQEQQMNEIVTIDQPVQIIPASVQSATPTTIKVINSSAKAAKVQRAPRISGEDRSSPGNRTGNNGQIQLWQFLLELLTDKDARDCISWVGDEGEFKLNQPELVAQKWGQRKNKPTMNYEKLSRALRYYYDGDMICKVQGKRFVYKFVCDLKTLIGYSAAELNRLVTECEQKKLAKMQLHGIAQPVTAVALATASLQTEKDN
The method in brief: as §1

The next experiment deals with T4, ERG (Homo sapiens, UniProt P11308 1-479).
T4 sequence: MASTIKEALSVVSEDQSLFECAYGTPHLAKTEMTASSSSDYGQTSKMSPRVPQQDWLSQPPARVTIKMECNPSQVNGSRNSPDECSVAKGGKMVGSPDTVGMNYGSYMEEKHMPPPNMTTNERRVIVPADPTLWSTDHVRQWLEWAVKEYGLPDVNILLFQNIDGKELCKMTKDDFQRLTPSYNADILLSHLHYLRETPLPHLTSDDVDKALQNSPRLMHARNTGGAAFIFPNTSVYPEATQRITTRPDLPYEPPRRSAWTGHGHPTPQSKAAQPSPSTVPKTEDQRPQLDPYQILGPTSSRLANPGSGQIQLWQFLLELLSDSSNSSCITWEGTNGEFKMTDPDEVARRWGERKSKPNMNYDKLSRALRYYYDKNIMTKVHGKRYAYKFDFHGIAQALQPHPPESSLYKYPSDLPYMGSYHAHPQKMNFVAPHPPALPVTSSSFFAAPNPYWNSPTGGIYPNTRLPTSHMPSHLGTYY
The essentials: as §1

The next experiment concerns the target ELF1 (Homo sapiens, UniProt P32519 1-619). The method in brief: as §1
A further experiment concerns the target T5, EHF (Homo sapiens, UniProt Q9NZC4 1-300).
T5 sequence: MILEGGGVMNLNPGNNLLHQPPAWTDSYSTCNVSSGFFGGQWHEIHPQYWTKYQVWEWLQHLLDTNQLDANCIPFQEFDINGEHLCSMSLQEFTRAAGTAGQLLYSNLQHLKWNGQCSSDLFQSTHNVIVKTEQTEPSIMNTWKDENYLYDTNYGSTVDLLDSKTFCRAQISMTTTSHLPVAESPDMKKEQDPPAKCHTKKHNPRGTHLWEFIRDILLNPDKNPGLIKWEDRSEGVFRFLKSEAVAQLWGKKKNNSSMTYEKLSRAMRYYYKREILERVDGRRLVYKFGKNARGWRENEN
The essentials: as §1

The target of a further experiment is SPI1 (Homo sapiens, UniProt P17947 1-270). The essentials: as §1
Another experiment concerns the target SPIB (Homo sapiens, UniProt Q01892 1-262). The essentials: as §1
The next experiment concerns the target T6, ELK3 (Homo sapiens, UniProt P41970 1-407).
T6 sequence: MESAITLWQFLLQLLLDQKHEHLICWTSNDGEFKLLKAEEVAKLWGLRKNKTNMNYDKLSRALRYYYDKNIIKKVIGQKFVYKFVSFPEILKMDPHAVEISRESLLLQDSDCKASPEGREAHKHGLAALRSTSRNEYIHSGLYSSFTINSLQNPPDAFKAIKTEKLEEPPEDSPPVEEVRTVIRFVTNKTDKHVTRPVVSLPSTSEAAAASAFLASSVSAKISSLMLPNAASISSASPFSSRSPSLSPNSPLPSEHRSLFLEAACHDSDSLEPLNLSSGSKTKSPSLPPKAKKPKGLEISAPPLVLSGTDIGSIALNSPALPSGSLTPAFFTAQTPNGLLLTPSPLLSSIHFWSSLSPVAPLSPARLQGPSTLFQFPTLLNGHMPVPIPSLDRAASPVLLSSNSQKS
The method in brief:
as §1

For the next experiment, the target named is T7, FEV (Homo sapiens, UniProt Q99581 1-238).
T7 sequence: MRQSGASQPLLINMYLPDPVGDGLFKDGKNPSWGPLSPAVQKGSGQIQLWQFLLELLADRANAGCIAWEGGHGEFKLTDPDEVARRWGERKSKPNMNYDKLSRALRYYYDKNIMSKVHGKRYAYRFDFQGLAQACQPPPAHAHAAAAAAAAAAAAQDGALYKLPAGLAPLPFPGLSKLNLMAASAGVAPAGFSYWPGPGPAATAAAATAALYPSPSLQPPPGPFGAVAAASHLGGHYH
The essentials: as §1

A further experiment addresses ETV5 (Homo sapiens, UniProt P41161 1-510). The essentials: as §1
The target of another experiment is T8, SPIC (Homo sapiens, UniProt Q8N5J4 1-248).
T8 sequence: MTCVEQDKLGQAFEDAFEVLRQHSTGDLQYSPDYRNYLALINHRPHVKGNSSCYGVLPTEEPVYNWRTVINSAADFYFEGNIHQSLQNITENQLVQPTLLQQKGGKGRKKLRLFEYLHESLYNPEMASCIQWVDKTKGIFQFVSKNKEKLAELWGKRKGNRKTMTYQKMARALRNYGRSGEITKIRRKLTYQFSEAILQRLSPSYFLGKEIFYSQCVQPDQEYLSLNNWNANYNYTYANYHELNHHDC
The method in brief: as §1

A further experiment concerns the target ELF4 (Homo sapiens, UniProt Q99607 1-663). The essentials: as §1
For the next experiment, the target named is T9, ELK4 (Homo sapiens, UniProt P28324-2 1-405).
T9 sequence: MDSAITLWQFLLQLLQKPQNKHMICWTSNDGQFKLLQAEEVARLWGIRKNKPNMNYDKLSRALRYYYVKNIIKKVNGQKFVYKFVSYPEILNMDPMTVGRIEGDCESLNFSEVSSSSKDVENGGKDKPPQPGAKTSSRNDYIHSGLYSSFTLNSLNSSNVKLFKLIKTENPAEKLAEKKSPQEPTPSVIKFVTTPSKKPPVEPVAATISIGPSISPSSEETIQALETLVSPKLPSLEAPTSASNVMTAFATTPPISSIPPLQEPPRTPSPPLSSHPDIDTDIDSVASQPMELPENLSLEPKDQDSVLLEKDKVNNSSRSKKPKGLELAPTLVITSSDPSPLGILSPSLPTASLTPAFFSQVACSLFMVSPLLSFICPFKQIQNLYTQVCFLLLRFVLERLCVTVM
The method in brief: as §1

The next experiment addresses T10, ETV2 (Homo sapiens, UniProt O00321 1-342).
T10 sequence: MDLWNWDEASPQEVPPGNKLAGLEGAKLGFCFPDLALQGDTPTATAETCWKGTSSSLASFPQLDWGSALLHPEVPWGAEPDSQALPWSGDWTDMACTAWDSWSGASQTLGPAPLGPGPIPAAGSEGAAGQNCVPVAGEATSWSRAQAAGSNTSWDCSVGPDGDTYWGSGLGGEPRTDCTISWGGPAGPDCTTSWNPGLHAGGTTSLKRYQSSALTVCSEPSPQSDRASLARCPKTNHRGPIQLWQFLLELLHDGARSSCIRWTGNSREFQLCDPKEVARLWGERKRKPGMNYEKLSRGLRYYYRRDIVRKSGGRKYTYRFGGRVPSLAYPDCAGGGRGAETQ
The essentials:
as §1

The next experiment deals with T11, ELF3 (Homo sapiens, UniProt P78545 1-371).
T11 sequence: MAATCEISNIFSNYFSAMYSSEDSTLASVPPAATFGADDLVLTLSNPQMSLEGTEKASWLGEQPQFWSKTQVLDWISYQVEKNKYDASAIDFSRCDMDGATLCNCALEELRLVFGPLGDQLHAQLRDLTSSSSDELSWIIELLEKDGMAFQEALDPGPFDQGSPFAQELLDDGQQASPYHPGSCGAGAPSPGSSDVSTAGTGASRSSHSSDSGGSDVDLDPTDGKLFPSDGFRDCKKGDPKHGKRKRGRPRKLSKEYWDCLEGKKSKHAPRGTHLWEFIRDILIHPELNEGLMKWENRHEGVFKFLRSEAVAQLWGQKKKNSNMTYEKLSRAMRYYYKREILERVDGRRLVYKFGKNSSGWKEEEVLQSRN
The method in brief: as §1

In a further experiment the target is ETV1 (Homo sapiens, UniProt P50549 1-477). The method in brief: as §1
Sequence of ETV1 (P50549 whole entry): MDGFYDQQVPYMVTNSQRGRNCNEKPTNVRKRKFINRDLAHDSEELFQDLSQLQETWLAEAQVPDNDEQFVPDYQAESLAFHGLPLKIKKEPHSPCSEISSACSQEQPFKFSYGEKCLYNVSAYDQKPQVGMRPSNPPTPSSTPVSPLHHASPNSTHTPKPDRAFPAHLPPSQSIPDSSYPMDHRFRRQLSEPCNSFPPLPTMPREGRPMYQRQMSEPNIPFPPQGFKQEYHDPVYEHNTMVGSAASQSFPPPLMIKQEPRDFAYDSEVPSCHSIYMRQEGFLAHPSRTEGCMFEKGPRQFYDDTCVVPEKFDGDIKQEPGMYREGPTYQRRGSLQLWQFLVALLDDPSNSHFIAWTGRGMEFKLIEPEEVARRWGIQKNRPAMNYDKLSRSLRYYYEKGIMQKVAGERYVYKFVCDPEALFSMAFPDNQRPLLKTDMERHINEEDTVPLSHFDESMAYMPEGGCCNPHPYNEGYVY

Sequence of ELF4 (Q99607 whole entry): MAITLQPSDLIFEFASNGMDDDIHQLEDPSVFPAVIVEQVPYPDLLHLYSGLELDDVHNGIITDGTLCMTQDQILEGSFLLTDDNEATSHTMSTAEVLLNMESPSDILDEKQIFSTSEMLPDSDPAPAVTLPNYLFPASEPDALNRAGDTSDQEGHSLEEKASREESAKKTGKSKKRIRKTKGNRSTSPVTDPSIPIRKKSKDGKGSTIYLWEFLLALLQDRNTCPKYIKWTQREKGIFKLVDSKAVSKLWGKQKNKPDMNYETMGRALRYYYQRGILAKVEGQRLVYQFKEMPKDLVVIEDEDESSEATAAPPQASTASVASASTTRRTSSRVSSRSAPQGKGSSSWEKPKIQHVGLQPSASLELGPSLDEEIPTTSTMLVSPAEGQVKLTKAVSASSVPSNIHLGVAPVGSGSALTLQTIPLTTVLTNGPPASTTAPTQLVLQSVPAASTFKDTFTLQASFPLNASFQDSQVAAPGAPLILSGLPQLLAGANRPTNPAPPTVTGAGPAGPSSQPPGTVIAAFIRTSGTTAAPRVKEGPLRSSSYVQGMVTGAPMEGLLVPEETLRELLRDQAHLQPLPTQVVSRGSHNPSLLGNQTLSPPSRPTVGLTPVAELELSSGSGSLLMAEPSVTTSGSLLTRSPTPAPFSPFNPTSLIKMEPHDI
Sequence of SPIB (Q01892 whole entry): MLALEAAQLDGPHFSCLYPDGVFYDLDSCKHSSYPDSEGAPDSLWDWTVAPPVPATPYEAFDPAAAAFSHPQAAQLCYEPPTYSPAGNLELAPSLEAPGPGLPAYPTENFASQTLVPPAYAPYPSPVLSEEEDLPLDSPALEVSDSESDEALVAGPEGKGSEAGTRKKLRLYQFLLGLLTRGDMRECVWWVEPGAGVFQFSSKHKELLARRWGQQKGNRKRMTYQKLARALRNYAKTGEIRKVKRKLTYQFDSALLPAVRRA
Sequence of ETV5 (P41161 whole entry): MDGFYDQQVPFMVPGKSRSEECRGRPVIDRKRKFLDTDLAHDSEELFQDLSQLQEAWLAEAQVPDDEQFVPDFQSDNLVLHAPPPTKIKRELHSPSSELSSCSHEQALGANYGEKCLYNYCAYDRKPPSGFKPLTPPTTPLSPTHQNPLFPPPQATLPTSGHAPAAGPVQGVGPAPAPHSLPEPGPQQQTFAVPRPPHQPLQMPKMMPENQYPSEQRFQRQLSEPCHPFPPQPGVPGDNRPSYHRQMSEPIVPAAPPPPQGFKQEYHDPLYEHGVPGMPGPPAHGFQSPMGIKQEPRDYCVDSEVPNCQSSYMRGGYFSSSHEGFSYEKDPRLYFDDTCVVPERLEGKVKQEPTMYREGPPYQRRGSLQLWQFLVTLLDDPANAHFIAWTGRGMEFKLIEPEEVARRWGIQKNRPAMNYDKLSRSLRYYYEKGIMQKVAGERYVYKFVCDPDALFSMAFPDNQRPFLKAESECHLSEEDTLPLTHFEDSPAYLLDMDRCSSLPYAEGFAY
Sequence of ELF1 (P32519 whole entry): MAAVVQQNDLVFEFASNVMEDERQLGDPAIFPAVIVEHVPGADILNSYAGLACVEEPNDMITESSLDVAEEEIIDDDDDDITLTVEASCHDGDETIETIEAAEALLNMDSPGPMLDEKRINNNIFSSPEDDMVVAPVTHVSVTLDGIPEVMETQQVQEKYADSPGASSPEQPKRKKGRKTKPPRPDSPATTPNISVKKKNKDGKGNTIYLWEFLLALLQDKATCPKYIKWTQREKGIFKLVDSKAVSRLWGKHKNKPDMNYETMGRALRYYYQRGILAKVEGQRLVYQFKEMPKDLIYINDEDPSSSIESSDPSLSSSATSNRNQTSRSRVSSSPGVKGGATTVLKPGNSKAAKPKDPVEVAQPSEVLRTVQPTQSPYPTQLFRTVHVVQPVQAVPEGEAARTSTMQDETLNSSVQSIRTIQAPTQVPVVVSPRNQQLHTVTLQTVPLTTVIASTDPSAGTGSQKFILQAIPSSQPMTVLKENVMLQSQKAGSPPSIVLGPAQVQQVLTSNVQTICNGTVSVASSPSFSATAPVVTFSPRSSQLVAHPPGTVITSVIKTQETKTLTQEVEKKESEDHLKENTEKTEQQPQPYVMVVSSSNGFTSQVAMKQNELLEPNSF

Consider GTTTTG, for which the binding signal with FLI1 was 1.19 fold enrichment (6-mer frequency, TF over GST control); with ELK1, 1.17 fold enrichment (6-mer frequency, TF over GST control); with GABPA, 1.2 fold enrichment (6-mer frequency, TF over GST control); with ERG it was 1.25 fold enrichment (6-mer frequency, TF over GST control); with ELF1, 1.23 fold enrichment (6-mer frequency, TF over GST control); in the experiment with EHF it was 1.15 fold enrichment (6-mer frequency, TF over GST control). The binding signal was 1.2 fold enrichment (6-mer frequency, TF over GST control) with SPI1; 1.23 fold enrichment (6-mer frequency, TF over GST control) with SPIB; 1.11 fold enrichment (6-mer frequency, TF over GST control) with ELK3; 1.16 fold enrichment (6-mer frequency, TF over GST control) in the experiment with FEV; 1.28 fold enrichment (6-mer frequency, TF over GST control) with ETV5; 1.34 fold enrichment (6-mer frequency, TF over GST control) with SPIC. Further, the binding signal was 1.18 fold enrichment (6-mer frequency, TF over GST control) with ELF4; 1.22 fold enrichment (6-mer frequency, TF over GST control) in the experiment with ELK4; 1.26 fold enrichment (6-mer frequency, TF over GST control) with ETV2; 1.03 fold enrichment (6-mer frequency, TF over GST control) with ELF3; 1.25 fold enrichment (6-mer frequency, TF over GST control) with ETV1.
Regarding ACCCAC, the binding signal in the experiment with FLI1 was 1.28 fold enrichment (6-mer frequency, TF over GST control); with ELK1 it was 1.24 fold enrichment (6-mer frequency, TF over GST control); with GABPA, 1.35 fold enrichment (6-mer frequency, TF over GST control); with ERG it was 1.1 fold enrichment (6-mer frequency, TF over GST control); in the experiment with ELF1 it was 1.13 fold enrichment (6-mer frequency, TF over GST control); in the experiment with EHF it was 1.21 fold enrichment (6-mer frequency, TF over GST control). Further, the binding signal was 1.18 fold enrichment (6-mer frequency, TF over GST control) with SPI1; 1.07 fold enrichment (6-mer frequency, TF over GST control) with SPIB; 1.24 fold enrichment (6-mer frequency, TF over GST control) in the experiment with ELK3; 1.22 fold enrichment (6-mer frequency, TF over GST control) in the experiment with FEV; 1.15 fold enrichment (6-mer frequency, TF over GST control) with ETV5; 1.23 fold enrichment (6-mer frequency, TF over GST control) with SPIC. Further, the binding signal is 1.23 fold enrichment (6-mer frequency, TF over GST control) with ELF4; 1.21 fold enrichment (6-mer frequency, TF over GST control) with ELK4; 1.19 fold enrichment (6-mer frequency, TF over GST control) in the experiment with ETV2; 1.33 fold enrichment (6-mer frequency, TF over GST control) with ELF3; 1.17 fold enrichment (6-mer frequency, TF over GST control) with ETV1.

For the origin of these results see paper PMC7862700, “An all-to-all approach to the identification of sequence-specific readers for epigenetic DNA modifications on cytosine”.
